An excerpt weighted towards active compounds, which were near 17% of everything screened.
ClpP mod = qHTS Assay for Activators of ClpP; AID 651965, 2013; 1.9% of 340,000 active; purified B. subtilis ClpP, FRET peptide cleavage, 20 min; ATP-dependent Clp protease proteolytic subunit (Bacillus subtilis (strain 168)), P80244; Potency, µM (doses to about 57.5 µM), for the others: top-dose activity change, negative = active; active means well fitted falling curve with a large enough effect; inconclusive means small, poorly fitted or top-dose-only effect; inactive means no such curve, though single readings can be large or run the other way; further: the source files actives as falling curves though it sought activators and does not explain the sign; nearly all actives have a fitted effect of over 65% in size
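Purified B. subtilis ClpP, 10 microg/mL final in Tris/HCl pH8 with KCl, BSA, glycerol and Tween-20, cleaved an Abz/nitrotyrosine-quenched decapeptide. Fluorescence (ex 320, em 430) was read at 0 and 20 min at room temperature. Delta was normalized to 5.8 microM ADEP and DMSO/no-enzyme controls.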
TDP1 inh = TDP1 (human) enzyme inhibition; Q9NUW8; recombinant TDP1, AlphaScreen DNA substrate cleavage; Potency, µM (top dose mostly 130 µM), for inactives: at the highest dose activity change, negative = inhibition, usual class: inhibitors; 0.28% of 350,000 active; AID 485290; further: on the % scale 0 is the no-effect control and ±100 the full control effect; nearly all actives have a fitted effect of over 40% in size
Target sequence (Q9NUW8 whole entry, looked up): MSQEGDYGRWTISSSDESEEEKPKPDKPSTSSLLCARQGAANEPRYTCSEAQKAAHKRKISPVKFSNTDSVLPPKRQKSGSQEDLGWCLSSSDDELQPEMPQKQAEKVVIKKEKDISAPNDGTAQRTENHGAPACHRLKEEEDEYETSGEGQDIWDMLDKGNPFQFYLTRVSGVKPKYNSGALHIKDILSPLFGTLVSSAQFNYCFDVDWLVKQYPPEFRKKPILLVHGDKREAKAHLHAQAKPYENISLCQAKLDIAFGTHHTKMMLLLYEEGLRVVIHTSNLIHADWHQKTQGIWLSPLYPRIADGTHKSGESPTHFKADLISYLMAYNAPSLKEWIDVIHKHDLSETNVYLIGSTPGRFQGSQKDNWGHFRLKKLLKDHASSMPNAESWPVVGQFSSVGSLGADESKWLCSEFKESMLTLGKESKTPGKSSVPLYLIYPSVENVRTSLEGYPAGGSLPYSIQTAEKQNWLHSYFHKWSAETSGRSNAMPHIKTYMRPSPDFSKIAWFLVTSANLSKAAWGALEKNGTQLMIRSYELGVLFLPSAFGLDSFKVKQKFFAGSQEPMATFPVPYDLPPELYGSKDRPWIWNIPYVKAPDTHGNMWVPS
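Recombinant human Tdp1 (E. coli-expressed, 1 nM final) preincubated with compounds 15 min at room temperature, then 5'-biotin/3'-phosphotyrosine-FITC DNA substrate (15 nM final) added for 5 min. AlphaScreen beads (10 ug/ml final) added 10 min; cleavage lowers signal.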
TDP1 cell CPT = DT40-hTDP1 cell growth loss with CPT; 12% of 420,000 active; chicken DT40 Tdp1-/-;hTDP1 cells + 20 nM CPT, ATP luminescence, 48 h; Potency, µM (top dose mostly 46.2 µM), for the others: top-dose activity change, negative = growth inhibition, actives largely listed as inhibitors; further: on the % scale 0 is the no-effect control and ±100 the full control effect; nearly all actives have a fitted effect of over 55% in size
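Chicken DT40 Tdp1-/- cells complemented with human TDP1, 400 cells/well, exposed to compounds plus 20 nM camptothecin for at least 48 h at 37 C; viability read as ATP content by CellTiter-Glo luminescence.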
TDP1 cell noCPT = qHTS for Inhibitors of human tyrosyl-DNA phosphodiesterase 1 (TDP1): qHTS in cells in absence of CPT | Potency, µM (top dose mostly 46.2 µM), without a hit: at the top dose activity change, negative = growth inhibition, most hits filed as inhibitors | DT40 Tdp1-/- hTDP1 cells, no CPT, ATP luminescence, 48 h | 15% of 420,000 active; further: on the % scale 0 is the no-effect control and ±100 the full control effect; nearly all actives have a fitted effect of over 55% in size
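A cellular qHTS used chicken DT40 cells lacking endogenous Tdp1 but carrying stably transfected human TDP1. Compounds were applied without camptothecin, and cell growth kinetics were judged by ATP-dependent luminescence after ≥48 hr.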
* hit, by the source's call; u = inconclusive; x = not tested or not shown; ! = repeats disagree; [ ] = remark or other dose. Unless noted, the call rests on the fitted dose curve; in most records, active means well fitted curve in the direction sought with a large enough effect; inconclusive means small, poorly fitted or top-dose-only effect, or another doubt; inactive means no such curve, though single readings can be large; an effect the other way counts as inactive or inconclusive. Potency means the concentration at half of the fitted maximal effect.

SMILES	ClpP mod	TDP1 inh	TDP1 cell CPT	TDP1 cell noCPT
O=C(CNc1ccccc1)Nc1cccc2ccccc12	-1%	3%	4%	-27%
CC(NC(=O)COC(=O)CNS(=O)(=O)/C=C/c1ccccc1)c1ccccc1 (stereo not given)	0%	1%	-19%	-5%
Cc1cccc(NC(=S)N(Cc2cccs2)Cc2cc3cc(C)cc(C)c3[nH]c2=O)c1	-1%	3%	13µM*	9.2µM*
O=C(CSc1ccc(S(=O)(=O)N2CCOCC2)cn1)Nc1ccc(F)c(F)c1	0%	1%[56.1 µM]	16µM*	16µM*
CCc1ccccc1NC(=O)c1ccc(F)c(S(=O)(=O)N2CCN(c3ccccc3OC)CC2)c1	-2%	3%	15µM*	13µM*
COC(=O)c1ccc(COc2ccc(/C=N/NC(N)=S)cc2)o1	0%	5%	u	u
Cc1cccc(Oc2ccc(S(=O)(=O)N3CCCCC3)cc2N)c1	-3%	3%	u	u
O=C(NCc1ccco1)c1c[nH]c2ccc(S(=O)(=O)N3CCOCC3)cc2c1=O	32µM*	6%	-29%	-42%
COc1cccc(OC)c1OCCCN1CCC(Cc2ccccc2)CC1	x	5%	u	u
COc1ccc(-c2nnc(SCC(=O)Nc3cccc(C(F)(F)F)c3)s2)cc1	-7%	3%	u	u
Oc1c(Br)cc(Br)cc1C=Nc1ccc2c(c1)OCCO2	2%	0%	-11%	u
CCN(C[C@H]1N[C@@](CC)(C(=O)OC)[C@H]2C(=O)N(Cc3ccccc3)C(=O)[C@@H]12)S(=O)(=O)c1ccc(-c2ccccc2)cc1	-7%	2%	u	u
Cc1ccc(/C=C(\C#N)C(=O)Nc2c(C)cccc2C)s1	-2%	5%	u	21µM*
CC(c1ccccc1)C1C(C#N)=C(N)OC2=C1C(=O)CC(C)(C)C2 (stereo not given)	1%	1%	-6%	6%
COc1ccc(/C=N/NC(=O)c2cc(-c3ccccc3)nc3ccccc23)c(OC)c1	-7%	x	15µM*	u
CC(=O)NC(CC(=O)Nc1nc(-c2ccc(N(C)S(C)(=O)=O)cc2)cs1)c1ccccc1 (stereo not given)	x	8%	21µM*	16µM*
O=C(NCCCN1CCN(c2ccc(F)cc2)CC1)c1ccc2nc(CCc3ccccc3)oc2c1	0%	3%	u	u
Cc1cc(C)cc(NC(=O)Nc2ccccc2N2CCCCC2)c1	0%	8%	u	16µM*
C(=C\c1ccccc1)/CSc1nc2ncccc2[nH]1	x	x	1%	-9%
O=C(CN1C(=O)C2CC=CCC2C1=O)Nc1ccc(F)cc1F (stereo not given)	-1%	-1%	3%	17%
O=C(Nc1ccccc1)C(=O)Nc1ccc2c(c1)N(C(=O)C1CC1)CCC2	-3%	4%[0.505 µM]	21µM*	23µM*
CC(C)Cn1c(N)c(C(=O)NCC2CCCO2)c2nc3ccccc3nc21 (stereo not given)	28µM*	-11%	u	26µM*
O=C(Nc1ccc2c(c1)OCCO2)C(c1ccccc1F)n1c(=O)c(-c2cc3ccccc3[nH]2)nc2ccccc21 (stereo not given)	6%	x	15µM*	18µM*
Cc1cccc(N(CC(=O)N2CCCC2)S(C)(=O)=O)c1	0%	x	-2%	-17%
CCc1cccc(CC)c1NC(=O)CO/N=C(\C)c1cccs1	1%	-1%	u	u
SMILES	ClpP mod	TDP1 inh	TDP1 cell CPT	TDP1 cell noCPT
Cc1ccc(-n2nnc3c(=O)oc4ccccc4c32)cc1	1%	2%	5.8µM*	21µM*
CN(C)c1ncc2nc(-c3cccs3)c(=O)n(C)c2n1	x	x	-2%	18%
O=C(CCl)N1c2ccccc2SCC1c1ccccc1 (stereo not given)	1%	u	2.6µM*	3.3µM*
Cc1csc2nc(-c3ccc(NS(=O)(=O)c4cc(F)ccc4F)cc3)cn12	0%	5%	-10%	-22%
Clc1ccc(C2Nc3cccc4cccc(c34)N2)cc1	x	10%	u	u
CCc1cccc(C)c1NC(=O)CSc1n[nH]c(-c2ccccc2)n1	0%	5%	u	u
Cc1ccc(C)c(S(=O)(=O)N2CCCC2CNC(=O)C(=O)NCc2ccco2)c1 (stereo not given)	-1%	8%	u	u
COc1ccc(/C(C)=N/Nc2nncc3ccccc23)cc1	-7%	x	9%	-18%
CN(C)c1ccc(/C=C/c2nc3ccccc3s2)cc1Cl	0%	x	5µM*	2.8µM*
Nc1ccc(C(Cc2ccnc3ccccc23)Cc2ccnc3ccccc23)cc1	1%	x	u	u
O=C(CN1CCN(c2ncc(C(F)(F)F)cc2Cl)CC1)N1CCN(c2ncc(C(F)(F)F)cc2Cl)CC1	1%	7%	18µM*	16µM*
Cc1cccc(N2CCN(S(=O)(=O)c3csc(C(N)=O)c3)CC2)c1C	0%	3%	12µM*	21µM*
CCCCCCOc1ccc(OC(=O)c2ccncc2)cc1	0%	2%	13µM*	23µM*
O=C(COC(=O)c1cccc(S(=O)(=O)N2CCN(c3ccccc3)CC2)c1)NCc1ccco1	2%	79µM*	-13%	-16%
O=C(CC1C(=O)N(c2ccc(Cl)cc2)C(=S)N1CCc1ccncc1)Nc1ccc(F)cc1 (stereo not given)	1%	3%	u	u
O=c1nc(N/N=C/C=C/c2ccccc2)cn[nH]1	x	5%	u	8.2µM*
Cc1ccc(S(=O)(=O)Cc2ccc(C(=O)NC3CCCC3)o2)cc1	-3%	-8%	12%	7%
C=CCNc1ncnc2c1ncn2[C@H]1CN(Cc2ccc(F)cc2)C[C@@H](CO)O1	0%	x	u	u
COc1ccccc1/C=C/CN1CCCC(CCC(=O)NCc2ccccc2F)C1 (stereo not given)	-4%	-1%	18µM*	21µM*
O=C1C(=Cc2ccccn2)CCc2ccccc21	2%	x	15µM*	4.1µM*
Cc1cccc(-n2c(-c3ccco3)nc3c(cnn3-c3ccc(F)cc3)c2=O)c1	-9%	2%	16µM*	16µM*
Nc1nc2ccccc2n1/N=C/c1ccc(-c2ccccc2)o1	10%	8%	u	16µM*
